{"source": "the supplement of paper PMC12297408", "system": "Plasmodium falciparum NF54/iGP1_RE9H ulg8 stage V gametocytes", "test": "gametocyte viability (luciferase signal relative to DMSO control) (% of DMSO control); higher = less gametocytocidal activity, active = 50 or less", "details": "exposure time: 72 h", "method_in_brief": "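Gametocyte viability is reported relative to the average of DMSO vehicle wells on the same plate. The assay used day-12 stage V NF54/iGP1_RE9Hulg8 gametocytes at ~2.5% gametocytemia and 3% hematocrit, in 0.5% Albumax II medium, added to 96-well plates of compounds spotted in nanolitre volumes for final 10 µM or 1 µM, one well each. After 72 h at 37 °C, 90 µl was mixed with 10 µl D-luciferin (30 mg/ml), and luminescence was recorded with an IVIS Lumina II.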", "note": "Counter-ions that a name gives are not always drawn. About 40 (3%) of roughly 1,300 compounds showed activity. The sample holds actives, similar compounds and a random draw of the others, so the mix is not that of the screen. Values without a mark were called inactive."}
{"compound": "CN1[C@@H]2CC[C@H]1C[C@@H](OC1c3ccccc3CCc3ccccc31)C2", "note": "[Deptropine citrate]", "values": [{"measurement": "gametocyte viability", "setting": "concentration: 1 µM", "result": 99.2}, {"measurement": "gametocyte viability", "setting": "concentration: 10 µM", "result": 86.5}]}
{"compound": "C(#CCN1CCCC1)CN1CCCC1", "note": "[Tremorine dihydrochloride]", "values": [{"measurement": "gametocyte viability", "setting": "concentration: 1 µM", "result": 91.5}, {"measurement": "gametocyte viability", "setting": "concentration: 10 µM", "result": 94.7}]}
{"compound": "COc1ccc(CCN2CCC(Nc3nc4ccccc4n3Cc3ccc(F)cc3)CC2)cc1", "note": "[Astemizole]", "values": [{"measurement": "gametocyte viability", "setting": "concentration: 1 µM", "result": 92.7}, {"measurement": "gametocyte viability", "setting": "concentration: 10 µM", "result": "36.4 (active)"}]}
{"compound": "C[C@@H]1O[C@@H](O[C@@H]2C=C3CC[C@@H]4[C@H](CC[C@]5(C)[C@@H](c6ccc(=O)oc6)CC[C@]45O)[C@@]3(C)CC2)[C@H](O)[C@H](O)[C@H]1O", "note": "[Proscillaridin A]", "values": [{"measurement": "gametocyte viability", "setting": "concentration: 1 µM", "result": 81.2}, {"measurement": "gametocyte viability", "setting": "concentration: 10 µM", "result": 76.2}]}
{"compound": "CCCCCC[C@H]1C(=O)O[C@H](C)[C@H](NC(=O)c2cccc(NC=O)c2O)C(=O)O[C@@H](C)[C@@H]1OC(=O)CC(C)C", "note": "[Antimycin A]", "values": [{"measurement": "gametocyte viability", "setting": "concentration: 1 µM", "result": 86.4}, {"measurement": "gametocyte viability", "setting": "concentration: 10 µM", "result": 94.3}]}
{"compound": "CN1CCC2(C)c3cc(O)ccc3N(C)C12", "note": "(single isomer, unassigned; (-)) [(-)-Eseroline fumarate salt]", "values": [{"measurement": "gametocyte viability", "setting": "concentration: 1 µM", "result": 74.2}, {"measurement": "gametocyte viability", "setting": "concentration: 10 µM", "result": "44.8 (active)"}]}
{"compound": "C#C[C@]1(O)CC[C@H]2[C@@H]3CCC4=CC(=O)CCC4=C3C=C[C@@]21CC", "note": "[Gestrinone]", "values": [{"measurement": "gametocyte viability", "setting": "concentration: 1 µM", "result": 86.6}, {"measurement": "gametocyte viability", "setting": "concentration: 10 µM", "result": 74.2}]}
{"compound": "CC[C@@]1([C@@H]2O[C@@H]([C@H]3O[C@@](O)(CO)[C@H](C)C[C@@H]3C)C[C@@H]2C)CC[C@H]([C@]2(C)CC[C@]3(C[C@H](O)[C@@H](C)[C@@H]([C@@H](C)[C@@H](OC)[C@H](C)C(=O)O)O3)O2)O1", "note": "[Monensin sodium salt]", "values": [{"measurement": "gametocyte viability", "setting": "concentration: 1 µM", "result": "28.8 (active)"}, {"measurement": "gametocyte viability", "setting": "concentration: 10 µM", "result": "0.676 (active)"}]}
{"compound": "CN(C)[C@@H]1C(=O)C(C(N)=O)=C(O)[C@@]2(O)C(=O)C3=C(O)c4c(O)ccc(Cl)c4[C@@](C)(O)[C@H]3C[C@@H]12", "note": "[Chlortetracycline hydrochloride]", "values": [{"measurement": "gametocyte viability", "setting": "concentration: 1 µM", "result": 88.2}, {"measurement": "gametocyte viability", "setting": "concentration: 10 µM", "result": 88.7}]}
{"compound": "C[C@]12CCC(=O)C=C1C=C[C@@H]1[C@@H]2CC[C@@]2(C)[C@H]1CC[C@@]2(O)CCC(=O)O", "note": "[Canrenoic acid potassium salt]", "values": [{"measurement": "gametocyte viability", "setting": "concentration: 1 µM", "result": 83.5}, {"measurement": "gametocyte viability", "setting": "concentration: 10 µM", "result": 82.3}]}
{"compound": "CCCN1C[C@H](CSC)C[C@@H]2c3cccc4[nH]cc(c34)C[C@H]21", "note": "[Pergolide mesylate]", "values": [{"measurement": "gametocyte viability", "setting": "concentration: 1 µM", "result": 78.2}, {"measurement": "gametocyte viability", "setting": "concentration: 10 µM", "result": 82.3}]}
{"compound": "Fc1ccc(C(OCCN2CCN(CCCc3ccccc3)CC2)c2ccc(F)cc2)cc1", "values": [{"measurement": "gametocyte viability", "setting": "concentration: 1 µM", "result": 81.5}, {"measurement": "gametocyte viability", "setting": "concentration: 10 µM", "result": 86}]}
{"compound": "CCNCC(O)c1cccc(O)c1", "note": "(stereo not given) [Etilefrine hydrochloride]", "values": [{"measurement": "gametocyte viability", "setting": "concentration: 1 µM", "result": 87.9}, {"measurement": "gametocyte viability", "setting": "concentration: 10 µM", "result": 90.2}]}
{"compound": "C[C@]12COC(=O)C[C@@H]1CC[C@@H]1[C@@H]2CC[C@@]2(C)[C@H]1CC[C@]2(C)O", "note": "[Oxandrolone]", "values": [{"measurement": "gametocyte viability", "setting": "concentration: 1 µM", "result": 81.4}, {"measurement": "gametocyte viability", "setting": "concentration: 10 µM", "result": 78.9}]}
{"compound": "CN1C[C@H](C(=O)N[C@]2(C)O[C@@]3(O)[C@@H]4CCCN4C(=O)[C@H](Cc4ccccc4)N3C2=O)C[C@@H]2c3cccc4[nH]cc(c34)C[C@H]21", "note": "[Dihydroergotamine tartrate]", "values": [{"measurement": "gametocyte viability", "setting": "concentration: 1 µM", "result": 66.8}, {"measurement": "gametocyte viability", "setting": "concentration: 10 µM", "result": "42.4 (active)"}]}
{"compound": "C[N+]1([O-])[C@@H]2C[C@@H](OC(=O)[C@H](CO)c3ccccc3)C[C@H]1[C@@H]1O[C@@H]12", "note": "(stereo not given in full) [Scopolamin-N-oxide hydrobromide]", "values": [{"measurement": "gametocyte viability", "setting": "concentration: 1 µM", "result": 91.5}, {"measurement": "gametocyte viability", "setting": "concentration: 10 µM", "result": 94.5}]}
{"compound": "O[C@@H]1CCCC[C@H]1N1CCC(c2ccccc2)CC1", "note": "[L(-)-vesamicol hydrochloride]", "values": [{"measurement": "gametocyte viability", "setting": "concentration: 1 µM", "result": 91.8}, {"measurement": "gametocyte viability", "setting": "concentration: 10 µM", "result": 84.9}]}
{"compound": "CNC(=O)Oc1ccc2c(c1)[C@]1(C)CCN(C)[C@@H]1N2C", "note": "[Eserine sulfate, physostigmine sulfate]", "values": [{"measurement": "gametocyte viability", "setting": "concentration: 1 µM", "result": 83.4}, {"measurement": "gametocyte viability", "setting": "concentration: 10 µM", "result": 79}]}
{"compound": "CC[C@@H](C(N)=O)N1CCCC1=O", "note": "[Levetiracetam]", "values": [{"measurement": "gametocyte viability", "setting": "concentration: 1 µM", "result": 83.8}, {"measurement": "gametocyte viability", "setting": "concentration: 10 µM", "result": 85.3}]}
{"compound": "CN1[C@@H]2CC[C@H]1C[C@@H](OC(=O)[C@H](CO)c1ccccc1)C2", "note": "[Hyoscyamine (L)]", "values": [{"measurement": "gametocyte viability", "setting": "concentration: 1 µM", "result": 86.7}, {"measurement": "gametocyte viability", "setting": "concentration: 10 µM", "result": 91.7}]}
{"compound": "CC(C)C[C@H]1C(=O)N2CCC[C@H]2[C@]2(O)O[C@](NC(=O)[C@@H]3C=C4c5cccc6[nH]c(Br)c(c56)C[C@H]4N(C)C3)(C(C)C)C(=O)N12", "note": "[Bromocryptine mesylate]", "values": [{"measurement": "gametocyte viability", "setting": "concentration: 1 µM", "result": 84.2}, {"measurement": "gametocyte viability", "setting": "concentration: 10 µM", "result": 66.9}]}
{"compound": "CCC1(c2cccc(O)c2)CCCCN(C)C1", "note": "(stereo not given) [Meptazinol hydrochloride]", "values": [{"measurement": "gametocyte viability", "setting": "concentration: 1 µM", "result": 83}, {"measurement": "gametocyte viability", "setting": "concentration: 10 µM", "result": 81.4}]}
{"compound": "C=CC[C@]1(O)CC[C@H]2[C@@H]3CCC4=CC(=O)CCC4=C3C=C[C@@]21C", "note": "[Altrenogest]", "values": [{"measurement": "gametocyte viability", "setting": "concentration: 1 µM", "result": 56.8}, {"measurement": "gametocyte viability", "setting": "concentration: 10 µM", "result": "33.1 (active)"}]}
{"compound": "CCN[C@@H](C)Cc1cccc(C(F)(F)F)c1", "note": "[Dexfenfluramine hydrochloride]", "values": [{"measurement": "gametocyte viability", "setting": "concentration: 1 µM", "result": 95.2}, {"measurement": "gametocyte viability", "setting": "concentration: 10 µM", "result": 90.6}]}
{"compound": "C[C@]12CC[C@H](O)C[C@H]1CC[C@@H]1[C@@H]2C[C@@H](O)[C@]2(C)[C@@H](C3=CC(=O)OC3)CC[C@]12O", "note": "[Digoxigenin]", "values": [{"measurement": "gametocyte viability", "setting": "concentration: 1 µM", "result": 74.9}, {"measurement": "gametocyte viability", "setting": "concentration: 10 µM", "result": 72.3}]}
